Measurements: PubChem BioAssay (NCI)
Compounds without any hit were thinned out: in the full panel of roughly 79,000, 15% have a hit. Active and inactive are the calls of the source. Rule as the data show it: active = growth inhibition above about 70%; inactive = the rest.

Legend:
[1] = NCI Yeast Anticancer Drug Screen. Data for the rad52 strain (AID 147);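 also: 0% = growth of vehicle-treated control cultures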; settings: S. cerevisiae rad52 mutant growth inhibition, active compounds read high
Summary of the method: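 Genetically altered yeast (DNA damage repair defect) treated with compound; inhibition calculated relative to vehicle.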

[2] = NCI Yeast Anticancer Drug Screen. Data for the wt1 strain (AID 149);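 also: 0% = growth of vehicle-treated wt1 cultures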; settings: S. cerevisiae wt1 strain (SPY 50644) growth inhibition, active compounds read high
Summary of the method: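 Each compound is tested on wt1 yeast and the loss of growth versus vehicle gives the inhibition value.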

[3] = NCI Yeast Anticancer Drug Screen. Data for the rad50EPP+ strain (AID 151);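 also: 0% = growth of vehicle-treated control cultures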; settings: S. cerevisiae rad50 mutant strain, active compounds read high
Summary of the method: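 Strain rad50EPP+; compound exposure; % growth inhibition vs vehicle.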

[4] = NCI Yeast Anticancer Drug Screen. Data for the mgt1 strain (AID 153); settings: S. cerevisiae mgt1 mutant growth inhibition, active compounds read high
Summary of the method: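 Read-out: yeast growth inhibition vs vehicle control. Strain mgt1, drawn from a panel altered in DNA damage repair or cell cycle control.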

[5] = NCI Yeast Anticancer Drug Screen. Data for the rad50 strain (AID 155);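 also: 0% = growth of vehicle-only cultures of the same strain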; settings: S. cerevisiae rad50 strain growth inhibition, active compounds read high
Summary of the method: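 Vehicle-treated cultures provide the reference for the growth inhibition reported for compound-exposed, repair-deficient yeast.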

[6] = NCI Yeast Anticancer Drug Screen. Data for the mec2-1 strain (AID 157); settings: S. cerevisiae mec2-1 strain, active compounds read high
Summary of the method: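 Cells of the genetically defined mec2-1 yeast strain are incubated with test compound. Inhibition of growth is calculated against vehicle-treated controls.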

[7] = NCI Yeast Anticancer Drug Screen. Data for the rad14 strain (AID 159);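 also: 0% = growth of vehicle-treated control cultures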; settings: S. cerevisiae rad14 strain growth inhibition, active compounds read high
Summary of the method: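 Inhibition of growth is reported for a repair-deficient yeast mutant following compound treatment, calculated relative to cultures that received vehicle.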

[8] = NCI Yeast Anticancer Drug Screen. Data for the sgs1 mgt1 strain (AID 161);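 also: 0% = growth of cultures given vehicle only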; settings: S. cerevisiae sgs1 mgt1 strain, active compounds read high
Summary of the method: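 Mutant yeast exposed to compound; growth scored against vehicle-only wells.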

[9] = NCI Yeast Anticancer Drug Screen. Data for the CLN2oe strain (AID 163);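 also: 0% = growth of vehicle-only control cultures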; settings: S. cerevisiae CLN2oe strain, active compounds read high
Summary of the method: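 Strain altered in cell-cycle control, incubated with compound; growth compared to solvent-treated controls.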

[10] = NCI Yeast Anticancer Drug Screen. Data for the cln2 rad14 strain (AID 165);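 also: 0% = growth equal to vehicle treated cultures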; settings: S. cerevisiae cln2 rad14 strain, active compounds read high
Summary of the method: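 The screen exposed genetically defined yeast (cln2 rad14) to test compounds and scored growth inhibition relative to vehicle-treated controls.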

[11] = NCI Yeast Anticancer Drug Screen. Data for the bub3 strain (AID 167); settings: S. cerevisiae bub3 mutant strain, active compounds read high
Summary of the method: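 Mutant yeast screening strain plus compound; vehicle-treated cultures serve as the 0% inhibition reference.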

[12] = NCI Yeast Anticancer Drug Screen. Data for the wt2 strain (AID 169); settings: S. cerevisiae wt2 strain growth inhibition, active compounds read high
Summary of the method: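 Steps: yeast strain treated with compound; growth recorded; inhibition calculated relative to cultures given vehicle alone.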

[13] = NCI Yeast Anticancer Drug Screen. Data for the mlh1 strain (AID 171);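 also: 0% = growth of vehicle-treated control cultures of the same strain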; settings: S. cerevisiae mlh1 strain growth inhibition, active compounds read high
Summary of the method: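 Yeast screen: mutant strain plus compound, growth scored against vehicle control wells.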

[14] = NCI Yeast Anticancer Drug Screen. Data for the sgs1 strain (AID 173);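 also: 0% = growth of vehicle-only control cultures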; settings: S. cerevisiae sgs1 mutant, active compounds read high
Summary of the method: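 Inhibition of yeast growth served as the measure. The mutant strain was treated with each compound, and growth was normalised to cultures receiving vehicle alone.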

[15] = NCI Yeast Anticancer Drug Screen. Data for the mlh1 rad18 strain (AID 175); settings: S. cerevisiae mlh1 rad18 strain growth inhibition, active compounds read high
Summary of the method: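 Compound-treated yeast growth, normalised to vehicle controls. Strain bears defined DNA repair mutations.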

[16] = NCI Yeast Anticancer Drug Screen. Data for the rad18 strain (AID 177); settings: S. cerevisiae rad18 mutant growth inhibition, active compounds read high
Summary of the method: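 Inhibition values reflect reduced yeast growth compared with vehicle-treated controls, using a strain engineered with a DNA damage repair defect.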

[17] = at 5.0 µM (retest, dose inferred, filed as 0.5)
[18] = at 50.0 µM (retest, dose inferred, filed as 5.0)

Measured: growth inhibition

Cc1ccc(Cl)cc1NC(=O)OCCN(C)C(=O)Nc1cc(Cl)ccc1C
active: [5]; [18] 95% | [5]; at 50.0 µM 86% | [6]; [18] 93% | [10]; [18] 75% | [10]; at 50.0 µM 85.1% | [15]; [18] 98%
inactive: [1]; at 1.2 µM 7% | [1]; at 3.7 µM -12% | [1]; at 11.0 µM -36% | [1]; at 33.0 µM -21% | [1]; at 100.0 µM -1% | [2]; at 1.2 µM -30% | [2]; at 3.7 µM -35% | [2]; at 11.0 µM -38% | [2]; at 33.0 µM -30% | [2]; at 100.0 µM 34% | [3]; at 1.2 µM -26% | [3]; at 3.7 µM -20% | [3]; at 11.0 µM -14% | [3]; at 33.0 µM -6% | [3]; at 100.0 µM -11% | [4]; at 1.2 µM -29% | [4]; at 3.7 µM -28% | [4]; at 11.0 µM -29% | [4]; at 33.0 µM -24% | [4]; at 100.0 µM 2% | [5]; at 1.2 µM -26% | [5]; at 3.7 µM -34% | [5]; [17] 57% | [5]; at 11.0 µM -35% | [5]; at 33.0 µM -31% | [5]; at 100.0 µM 19% | [6]; at 1.2 µM -28% | [6]; at 3.7 µM -34% | [6]; [17] 57% | [6]; at 11.0 µM -36% | [6]; at 33.0 µM -31% | [6]; at 50.0 µM 61% | [6]; at 100.0 µM -21% | [7]; at 1.2 µM -26% | [7]; at 3.7 µM -25% | [7]; at 11.0 µM -31% | [7]; at 33.0 µM -39% | [7]; at 100.0 µM -15% | [8]; [17] -29% | [8]; [18] 32% | [8]; at 50.0 µM 37.6% | [9]; at 1.2 µM -48% | [9]; at 3.7 µM -28% | [9]; at 11.0 µM -48% | [9]; at 33.0 µM -33% | [9]; at 100.0 µM -26% | [10]; [17] 17% | [11]; at 1.2 µM -39% | [11]; at 3.7 µM -39% | [11]; [17] 13% | [11]; at 11.0 µM -42% | [11]; at 33.0 µM -36% | [11]; [18] 56% | [11]; at 50.0 µM 46.9% | [11]; at 100.0 µM 13% | [12]; at 1.2 µM -37% | [12]; at 3.7 µM -27% | [12]; at 11.0 µM -23% | [12]; at 33.0 µM -8% | [12]; at 100.0 µM 6% | [13]; at 1.2 µM -24% | [13]; at 3.7 µM -36% | [13]; at 11.0 µM -33% | [13]; at 33.0 µM -30% | [13]; at 100.0 µM 11% | [14]; at 1.2 µM -22% | [14]; at 3.7 µM -21% | [14]; at 11.0 µM -23% | [14]; at 33.0 µM -15% | [14]; at 100.0 µM 8% | [15]; [17] 45% | [15]; at 50.0 µM 62% | [16]; at 1.2 µM -27% | [16]; at 3.7 µM -35% | [16]; at 11.0 µM -33% | [16]; at 33.0 µM -37% | [16]; at 100.0 µM 15%

O=C1c2ccccc2C(=O)c2cc(CCl)ccc21
inactive: [1]; at 1.2 µM 4% | [1]; at 3.7 µM 12% | [1]; at 11.0 µM 17% | [1]; at 33.0 µM 21% | [1]; at 100.0 µM 20% | [2]; at 1.2 µM 1% | [2]; at 3.7 µM 6% | [2]; at 11.0 µM 3% | [2]; at 33.0 µM 7% | [2]; at 100.0 µM 10% | [3]; at 1.2 µM 27% | [3]; at 3.7 µM 47% | [3]; at 11.0 µM 64% | [3]; at 33.0 µM 69% | [3]; at 100.0 µM 68% | [4]; at 1.2 µM -1% | [4]; at 3.7 µM 2% | [4]; at 11.0 µM 7% | [4]; at 33.0 µM 10% | [4]; at 100.0 µM 12% | [5]; at 1.2 µM 2% | [5]; at 3.7 µM 6% | [5]; [17] 20% | [5]; at 11.0 µM 12% | [5]; at 33.0 µM 13% | [5]; [18] 32% | [5]; at 50.0 µM 25% | [5]; at 100.0 µM 14% | [6]; at 1.2 µM 2% | [6]; at 3.7 µM 7% | [6]; [17] 12% | [6]; at 11.0 µM 17% | [6]; at 33.0 µM 20% | [6]; [18] 38% | [6]; at 50.0 µM 24.4% | [6]; at 100.0 µM 16% | [7]; at 1.2 µM 2% | [7]; at 3.7 µM 4% | [7]; at 11.0 µM 7% | [7]; at 33.0 µM 8% | [7]; at 100.0 µM 13% | [8]; [17] 15% | [8]; [18] 30% | [8]; at 50.0 µM 46.2% | [9]; at 1.2 µM -1% | [9]; at 3.7 µM -5% | [9]; at 11.0 µM 8% | [9]; at 33.0 µM 5% | [9]; at 100.0 µM 2% | [10]; [17] 4% | [10]; [18] 18% | [10]; at 50.0 µM 28% | [11]; at 1.2 µM 5% | [11]; at 3.7 µM 11% | [11]; [17] 39% | [11]; at 11.0 µM 19% | [11]; at 33.0 µM 25% | [11]; [18] 56% | [11]; at 50.0 µM 58.8% | [11]; at 100.0 µM 22% | [12]; at 1.2 µM 3% | [12]; at 3.7 µM 7% | [12]; at 11.0 µM 8% | [12]; at 33.0 µM 12% | [12]; at 100.0 µM 12% | [13]; at 1.2 µM 3% | [13]; at 3.7 µM 3% | [13]; at 11.0 µM 6% | [13]; at 33.0 µM 9% | [13]; at 100.0 µM 10% | [14]; at 1.2 µM 2% | [14]; at 3.7 µM 2% | [14]; at 11.0 µM 7% | [14]; at 33.0 µM 11% | [14]; at 100.0 µM 14% | [15]; [17] 29% | [15]; [18] 51% | [15]; at 50.0 µM 31.2% | [16]; at 1.2 µM 9% | [16]; at 3.7 µM 22% | [16]; at 11.0 µM 39% | [16]; at 33.0 µM 46% | [16]; at 100.0 µM 53%
